# Hits are enriched below; roughly 4.4% of the tested compounds scored in any of these assays.
# 12-hLO inh: inhibitors of human 12-lipoxygenase (ALOX12) | purified 12-hLO, xylenol orange hydroperoxide absorbance | hit rate 0.12% among 150,000 | Potency, µM (series often up to 57.1 µM), without a hit: at the highest dose activity change, negative = inhibition, hits mostly inhibitors | P18054; further: nearly all actives have a fitted effect of over 55% in size
# Target sequence (P18054 whole entry, looked up): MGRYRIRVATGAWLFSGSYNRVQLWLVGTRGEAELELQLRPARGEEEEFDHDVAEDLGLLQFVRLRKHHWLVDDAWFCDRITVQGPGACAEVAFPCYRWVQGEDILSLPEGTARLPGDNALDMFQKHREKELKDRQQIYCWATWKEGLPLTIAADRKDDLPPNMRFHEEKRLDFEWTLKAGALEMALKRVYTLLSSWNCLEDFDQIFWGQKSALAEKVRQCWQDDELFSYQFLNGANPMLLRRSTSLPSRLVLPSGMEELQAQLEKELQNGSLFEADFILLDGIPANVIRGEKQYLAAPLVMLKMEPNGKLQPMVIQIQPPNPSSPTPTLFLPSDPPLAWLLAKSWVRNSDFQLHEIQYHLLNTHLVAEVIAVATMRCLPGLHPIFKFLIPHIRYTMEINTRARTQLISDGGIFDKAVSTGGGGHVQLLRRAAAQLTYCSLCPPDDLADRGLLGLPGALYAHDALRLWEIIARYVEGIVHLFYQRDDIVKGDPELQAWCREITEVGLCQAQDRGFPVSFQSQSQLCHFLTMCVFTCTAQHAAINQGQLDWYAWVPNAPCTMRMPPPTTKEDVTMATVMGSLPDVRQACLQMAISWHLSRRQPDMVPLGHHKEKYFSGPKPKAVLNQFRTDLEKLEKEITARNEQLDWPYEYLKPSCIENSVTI
#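 Purified human 12hLO (150 nM final) was preincubated with compounds for 15 min at room temperature in 25 mM Hepes pH 7.0, 0.01% Triton X-100, then reacted with 40 uM arachidonic acid for 30 min. Hydroperoxide was detected with ferrous iron/xylenol orange.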
# p53ts 39C tox: cytotoxicity in p53ts cells at nonpermissive temperature; H1299-p53A138V viability at 39C, ATP luminescence, 24 h; Potency, µM (highest dose often 46.1 µM), inactives show top-dose activity change, negative = cell killing, hits mostly cytotoxic; hit rate 1.5% among 130,000; AID 902; further: nearly all actives have a fitted effect of over 55% in size
# HPGD block: inhibitors of human 15-hydroxyprostaglandin dehydrogenase (HPGD) | P15428 | purified HPGD, NADH fluorescence kinetic, PGE2 substrate | Potency, µM, for the others: top-dose activity change, negative = inhibition, most hits filed as inhibitors | hit rate 4.3% among 150,000 | AID 894; active means well fitted inhibition curve with a large enough effect, not every such curve was filed as active; inconclusive means small, poorly fitted or top-dose-only effect, or another doubt; inactive means no such curve, though single readings can be large or run the other way
#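 20 nM HPGD preincubated 15 min at room temperature with compound in 50 mM Tris-HCl pH 8, 0.01% Tween 20. Started with 1 mM NAD+ and 30 uM prostaglandin E2; NADH fluorescence (360/450 nm) read 5 times over 30-s intervals, last minus first.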
# p53ts 32C kill: cytotoxicity in p53ts cells at permissive temperature; H1299-p53A138V at 32C, ATP luminescence viability, 24 h; Potency, µM (highest dose often 46.1 µM), for the others: at the top dose activity change, negative = cytotoxicity, actives largely listed as cytotoxic; hit rate 0.93% among 130,000;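 further: 0% = DMSO and -100% = full killing by reference compound; nearly all actives have a fitted effect of over 55% in size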
#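 ATP-content luminescence (ATPlite) read-out after 24 h compound exposure at 32C in H1299-p53A138V cells (600/well). Tested up to 46 uM. Normalized to DMSO (0%) and 100 uM tamoxifen (100% killing); Hill-fit AC50.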
# * marks the source's active call; other numbers are inactive results; ? = inconclusive; · = not tested or not shown. Unless noted, the call rests on the fitted dose curve; in most records, active means well fitted curve in the direction sought with a large enough effect; inconclusive means small, poorly fitted or top-dose-only effect, or another doubt; inactive means no such curve, though single readings can be large; an effect the other way counts as inactive or inconclusive. Unless noted, on the % scale 0 is the no-effect control and ±100 the full control effect; potency means the concentration at half of the fitted maximal effect.
SMILES,12-hLO inh,p53ts 39C tox,HPGD block,p53ts 32C kill
CC(Oc1ccccc1)C(=O)Nc1c(C(=O)Nc2cccc(F)c2)oc2ccccc12 (stereo unspecified),·,14.4%,·,2.6%
Cn1c(=O)c(-c2ccc(Cl)cc2)nc2cnc(Oc3cccc(Cl)c3)nc21,·,?,·,-17.2%
CCn1c(=O)cc(SCC(=O)NCC2CCCO2)c2ccccc21 (stereo unspecified),0.0%,-2.9%,?,0.5%
CN(c1ccccc1)c1ccc(/C=N/NC(=O)CC#N)cc1,-1.5%,·,?,·
CCc1ccc(OCC(=O)Nc2ccc3c(c2)c2ccccc2n3CC)c(Br)c1,·,12.6µM*,·,-12.2%
Cc1ccccc1Nc1nn2c(=O)c3ccc(C(=O)NCc4ccccc4)cc3nc2s1,·,-4.2%,·,-27.9%
COCC(C)NC(=O)c1ccc(N(C)C)cc1 (stereo unspecified),1.2%,-7.1%,22.4µM*,-14.4%
O=c1cnc2cnc(Nc3ccccc3)nc2n1Cc1cccs1,·,-28.5%,·,-4.6%
Cc1ccc(C)c(N2C(=O)N(Cc3cc(=O)n4ccccc4n3)c3ccccc3S2(=O)=O)c1,·,-12.0%,·,8.1%
Cc1cccc(CS(=O)(=O)c2ncc(Cl)c(C(=O)Nc3nc4ccc(F)cc4s3)n2)c1,·,10µM*,·,15.8µM*
CC1=NN(Cc2ccccc2)C(=O)C1C(c1ccccc1)C(C#N)C#N (stereo unspecified),-6.1%,·,31.6µM*,·
CCc1ccc(NC(=O)CSc2nc3n[nH]c(C)c3c(=N)n2-c2ccc(C)cc2)cc1,·,20µM*,·,?
O=c1oc2ccccc2c(NCc2cccc(F)c2)c1[N+](=O)[O-],-2.4%,8.1%,20µM*,6.6%
O=Nc1c(-c2c(O)[nH]c3ccccc23)[nH]c2ccccc12,-9.1%,25.1µM*,-21.1%,25.1µM*
Cc1ccc(SCc2cn3c(C)csc3n2)cc1,-3.9%,12.6µM*,-10.4%,?
COc1ccc2nc(NC(=O)c3nc(S(=O)(=O)Cc4ccccc4F)ncc3Cl)sc2c1,·,3.98µM*,·,?
CCC(Sc1nncn2c1cc1oc(C)cc12)C(=O)Nc1ccc(F)cc1 (stereo unspecified),·,20µM*,·,-24.3%
CN(C)S(=O)(=O)N1CCC(N2CCN(Cc3ccc(F)cc3)C(=O)C2=O)CC1,·,-22.8%,·,10.8%
CCc1cccc(NC(c2nnc(-c3ccccc3)o2)c2ccc(F)cc2Cl)c1 (stereo unspecified),·,?,·,17.6%
O=C(CC(Cc1ccccc1)c1ccco1)NC1CCCCC1 (stereo unspecified),1.0%,·,14.1µM*,·
CC(O)CNC(=O)c1ccc(-c2nn(C)c(=O)c3ccccc23)cc1 (stereo unspecified),-1.3%,·,28.2µM*,·
Oc1c(Cl)cccc1C=Nc1cc(C(F)(F)F)ccc1N1CCCC1,-24.4%,·,15.8µM*,·
Cc1ccccc1CNC1CCCCC1,-1.9%,·,2.6%,·
COc1ccc(NC(=O)c2sccc2SCc2cccc(C(F)(F)F)c2)cc1,-5.4%,·,?,·
COc1ccc(/C=N/n2c(-c3cccs3)n[nH]c2=S)cc1,-17.4%,·,3.98µM*,·
SMILES,12-hLO inh,p53ts 39C tox,HPGD block,p53ts 32C kill
c1ccc(-c2nc3ccccc3o2)nc1,-1.2%,?,?,?
CCCCC1(C)OC(=O)C(=Cc2ccc(N(C)C)cc2)C(=O)O1 (stereo unspecified),2.2%,·,11.2µM*,·
Cc1ccc(C)c(NC(=O)c2cnn(-c3cccc(F)c3)c2C2CCN(C(=O)OC(C)(C)C)CC2)c1,·,-10.8%,·,23.2%
O=C(NCc1cccs1)c1ccc2c(c1)OCCO2,-1.3%,-6.1%,25.1µM*,-12.2%
COc1ccc(N2CCN(S(=O)(=O)CCNC(=O)COc3ccccc3F)CC2)cc1,·,-13.6%,·,4.0%
Cc1ccc(C(=O)/C=C/c2cn(CC(O)CN3CCCCCC3)c3ccccc23)cc1 (stereo unspecified),·,12.6µM*,·,?
Cc1cc(C)nc(NS(=O)(=O)c2ccc(N3Cc4ccccc4C3=O)cc2)n1,1.5%,·,-15.7%,·
COc1ccc(-n2c(SCC(=O)N3CCCCC3C)nnc2-c2cccnc2)cc1 (stereo unspecified),0.9%,-8.4%,20µM*,-2.1%
NS(=O)(=O)c1ccc(NC(=S)N2CCN(c3cccc(Cl)c3)CC2)cc1,-0.6%,·,25.1µM*,·
O=[N+]([O-])c1ccc(O)c(/C=N/Nc2nc3ccccc3[nH]2)c1,1.2%,·,-16.7%,·
Cc1ccc(-n2nnc3c(=O)n(Cc4cc(C)ccc4C)cnc32)cc1,-2.1%,-12.9%,-3.8%,-14.6%
COc1ccc2[nH]c(=S)[nH]c2c1,-6.4%,-1.8%,28.2µM*,0.5%
